Test results taken from PubChem BioAssay (NCATS).
Results filed as inconclusive are left out. A number with no mark means an inactive call. Activity calls are given as the source filed them. Calls follow the shape of the dose curve; as a rule, active = well fitted inhibition curve with a large enough effect; inconclusive = small, poorly fitted or top-dose-only effect; inactive = flat fitted curve, though single readings scatter.

Test system: P93_24
Test: qHTS profiling for inhibitors of Plasmodium falciparum proliferation (AID 504749); also: nearly all actives have a fitted effect of over 60% in size;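 as to activity, negative = inhibition: 0% = DMSO vehicle and full inhibition = artemisinin control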
Settings: P. falciparum in erythrocytes, SYBR Green DNA, 72 h; series mostly up to 28.7 µM; activity, negative = inhibition: at the top concentration
Procedure, shortened: (§1)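 Quantitative HTS: compounds pinned into medium, infected erythrocytes added (0.3% parasitemia, 2.5% hematocrit), 72 h culture at 37 C under 5% CO2. Saponin/Triton lysis with SYBR Green I, overnight RT, then fluorescence read.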
Potency is read from the fitted curve at half-maximal effect.

Compound | activity, negative = inhibition | outcome
CC1(C)O[C@H]2C[C@@H]3[C@H]4CCC5=CC(=O)C=C[C@]5(C)[C@@]4(F)[C@@H](O)C[C@]3(C)[C@]2(C(=O)CO)O1 | -21.7% | 
CC(=O)c1ccc(S(=O)(=O)NC(=O)NC2CCCCC2)cc1 | 1.98% | 
CC(=O)N[C@@H](CS)C(=O)O | 3.94% | 
Cc1cnc(C(=O)O)c[n+]1[O-] | 0.361% | 
O=C1NC(=O)C(c2ccccc2)(c2ccccc2)N1 | -12% | 
CN(C)CCC(c1ccccc1)c1ccccn1 (centres undefined) | 10.5% | 
O=C1NCC2(CCN(CCc3ccccc3)CC2)O1 | -0.405% | 
NC(N)=Nc1nc(CSCC/C(N)=N/S(N)(=O)=O)cs1 | -6.24% | 
CCCCCN(C)CCC(O)(P(=O)(O)O)P(=O)(O)O | 1.42% | 
NCCS | 2.37% | 
COc1ccccc1N1CCN(CCCNc2cc(=O)n(C)c(=O)n2C)CC1 | -22.8% | 
O=C(NCCN1CCOCC1)c1ccc(Cl)cc1 | -17.8% | 
C[C@@H](O)[C@H]1C(=O)N2C(C(=O)O)=C(S[C@@H]3CN[C@H](C(=O)N(C)C)C3)[C@H](C)[C@H]12 | 2.52% | 
CC(=O)CCCCn1c(=O)c2c(ncn2C)n(C)c1=O | 3.46% [at 12.8 µM] | 
O=C(O)c1cc(-c2ccccc2)nc2ccccc12 | 9.2% | 
O=C(O)Cc1cccc2ccccc12 | 13.2% | 
CCN(CC)C(=O)c1ccc(O)c(OC)c1 |  | inactive
CCCNC(=O)NS(=O)(=O)c1ccc(Cl)cc1 | 7.16% | 
CCN1CCC[C@H]1CNC(=O)c1cc(S(N)(=O)=O)ccc1OC | 7.78% | 
C[N+](C)(C)CCCCCC[N+](C)(C)C | 7.36% | 
CCN(CC)CCNC(=O)c1ccc(N)cc1 | 8.57% | 
O=C(O)c1c(Cl)c(Cl)c(Cl)c(Cl)c1-c1c2cc(I)c(=O)c(I)c-2oc2c(I)c(O)c(I)cc12 | 5.82% | 
CCOC(=O)O[C@]1(C(=O)OCCl)CC[C@@H]2[C@H]3CCC4=CC(=O)C=C[C@]4(C)[C@@H]3[C@@H](O)C[C@@]21C | -1.45% | 
CCN(CC)CCOC(=O)c1ccc(N)cc1 | 6.24% [at 12.8 µM] | 

Test system: P94_40
Test: as above
Settings: P. falciparum in erythrocytes, SYBR Green DNA, 72 h; series mostly up to 28.7 µM; activity, negative = inhibition: at the top concentration
Procedure, shortened: as §1

Compound | activity, negative = inhibition | Potency
COc1ccc(Cc2nccc3cc(OC)c(OC)cc23)cc1OC | -17.2% [at 12.8 µM] | 
CC(=O)c1ccc(S(=O)(=O)NC(=O)NC2CCCCC2)cc1 | 1.73% | 
CC1=C(/C=C/C(C)=C/C=C/C(C)=C/C(=O)Nc2ccc(O)cc2)C(C)(C)CCC1 |  | 11.2 µM (active)
CC(=O)N[C@@H](CS)C(=O)O | 4.21% | 
Cc1cnc(C(=O)O)c[n+]1[O-] | 0.625% | 
O=C1NC(=O)C(c2ccccc2)(c2ccccc2)N1 | 6.8% | 
O=C1NCC2(CCN(CCc3ccccc3)CC2)O1 | -7.38% | 
NC(N)=Nc1nc(CSCC/C(N)=N/S(N)(=O)=O)cs1 | 9.81% | 
CCCCCN(C)CCC(O)(P(=O)(O)O)P(=O)(O)O | 8.11% | 
NCCS | 11.4% | 
COc1ccccc1N1CCN(CCCNc2cc(=O)n(C)c(=O)n2C)CC1 | -18.3% | 
O=C(NCCN1CCOCC1)c1ccc(Cl)cc1 | -1.24% | 
C[C@@H](O)[C@H]1C(=O)N2C(C(=O)O)=C(S[C@@H]3CN[C@H](C(=O)N(C)C)C3)[C@H](C)[C@H]12 | 2.91% | 
CC(=O)CCCCn1c(=O)c2c(ncn2C)n(C)c1=O | 0.161% [at 12.8 µM] | 
O=C(O)c1cc(-c2ccccc2)nc2ccccc12 | 5.63% | 
O=C(O)Cc1cccc2ccccc12 | 13.5% | 
CCN(CC)C(=O)c1ccc(O)c(OC)c1 |  | inactive
O=C1Nc2ccc(Cl)cc2C(C#CC2CC2)(C(F)(F)F)O1 (centres undefined) | -3.64% | 
CCCNC(=O)NS(=O)(=O)c1ccc(Cl)cc1 | -0.749% | 
CCN1CCC[C@H]1CNC(=O)c1cc(S(N)(=O)=O)ccc1OC | 9.88% | 
C[N+](C)(C)CCCCCC[N+](C)(C)C | 2.32% | 
O=c1[nH]cnc2c1ncn2[C@H]1CC[C@@H](CO)O1 | 4.36% | 
CCN(CC)CCNC(=O)c1ccc(N)cc1 | 23.6% | 
O=C(O)c1c(Cl)c(Cl)c(Cl)c(Cl)c1-c1c2cc(I)c(=O)c(I)c-2oc2c(I)c(O)c(I)cc12 | 13.6% | 
CCOC(=O)O[C@]1(C(=O)OCCl)CC[C@@H]2[C@H]3CCC4=CC(=O)C=C[C@]4(C)[C@@H]3[C@@H](O)C[C@@]21C | -13.5% | 
Clc1ccc(Cn2c(CN3CCCC3)nc3ccccc32)cc1 | -19.8% [at 12.8 µM] | 
CCN(CC)CCOC(=O)c1ccc(N)cc1 | 13.9% [at 12.8 µM] | 

Test system: PAD
Test: as above
Settings: P. falciparum in erythrocytes, SYBR Green DNA, 72 h; series mostly up to 28.7 µM; activity, negative = inhibition: at the top concentration
Procedure, shortened: as §1

Compound | activity, negative = inhibition | outcome
Cc1cccc(C)c1OCC(C)N (centres undefined) | -6.19% | 
COc1ccc(Cc2nccc3cc(OC)c(OC)cc23)cc1OC | -8.82% [at 12.8 µM] | 
CC(=O)c1ccc(S(=O)(=O)NC(=O)NC2CCCCC2)cc1 | 8.22% | 
CC(=O)N[C@@H](CS)C(=O)O | 2.85% | 
Cc1cnc(C(=O)O)c[n+]1[O-] | 4.4% | 
O=C1NC(=O)C(c2ccccc2)(c2ccccc2)N1 | 2.22% | 
CN(C)CCC(c1ccccc1)c1ccccn1 (centres undefined) | 12.6% | 
CC/C(=C(\c1ccccc1)c1ccc(OCCN(C)C)cc1)c1ccccc1 | -17.2% | 
O=C1NCC2(CCN(CCc3ccccc3)CC2)O1 | 7.3% | 
NC(N)=Nc1nc(CSCC/C(N)=N/S(N)(=O)=O)cs1 | 6.12% | 
CCCCCN(C)CCC(O)(P(=O)(O)O)P(=O)(O)O | 14.6% | 
NCCS | 12.3% | 
COc1ccccc1N1CCN(CCCNc2cc(=O)n(C)c(=O)n2C)CC1 |  | inactive
O=C(NCCN1CCOCC1)c1ccc(Cl)cc1 | 8.31% | 
C[C@@H](O)[C@H]1C(=O)N2C(C(=O)O)=C(S[C@@H]3CN[C@H](C(=O)N(C)C)C3)[C@H](C)[C@H]12 | 7.07% | 
CC(=O)CCCCn1c(=O)c2c(ncn2C)n(C)c1=O | 11.4% [at 12.8 µM] | 
O=C(O)c1cc(-c2ccccc2)nc2ccccc12 | 11.8% | 
O=C(O)Cc1cccc2ccccc12 | 1.3% | 
CCN(CC)C(=O)c1ccc(O)c(OC)c1 |  | inactive
CCCNC(=O)NS(=O)(=O)c1ccc(Cl)cc1 | 5.32% | 
CCN1CCC[C@H]1CNC(=O)c1cc(S(N)(=O)=O)ccc1OC | 13.3% | 
C[N+](C)(C)CCCCCC[N+](C)(C)C | 4.87% | 
O=c1[nH]cnc2c1ncn2[C@H]1CC[C@@H](CO)O1 | -13% | 
CCN(CC)CCNC(=O)c1ccc(N)cc1 | 17.4% | 
O=C(O)c1c(Cl)c(Cl)c(Cl)c(Cl)c1-c1c2cc(I)c(=O)c(I)c-2oc2c(I)c(O)c(I)cc12 | 4.89% | 
CCOC(=O)O[C@]1(C(=O)OCCl)CC[C@@H]2[C@H]3CCC4=CC(=O)C=C[C@]4(C)[C@@H]3[C@@H](O)C[C@@]21C | -7.81% | 
Clc1ccc(Cn2c(CN3CCCC3)nc3ccccc32)cc1 | -1.49% [at 12.8 µM] | 
CCN(CC)CCOC(=O)c1ccc(N)cc1 | 19.4% [at 12.8 µM] | 
